Assay results as given in the supplement of paper PMC4022240.
± gives the standard deviation.

T1: HaloTag-ATRX ADD domain (163-292)
T1 chain: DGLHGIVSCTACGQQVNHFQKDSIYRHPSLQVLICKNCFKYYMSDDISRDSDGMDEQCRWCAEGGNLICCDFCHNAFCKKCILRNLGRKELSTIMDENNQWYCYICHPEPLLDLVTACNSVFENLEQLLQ


Legend:
Assay in all cases: peptide microarray binding signal (635 nm), min-max normalized on array (fraction of array maximum); higher = stronger binding
Conditions in all cases: peptide region: Unmod H2B variant
[1] = molecular target: T1, HaloTag-ATRX ADD domain (163-292)
Summary of the method: (§1)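 Triplicate spots of histone 13-mer peptide–cellulose conjugates with a Cy3 tracer were printed on nitrocellulose and probed for 1 h at 4°C with biotin-labelled HaloTag reader fusions (10 nM to 1 μM) plus streptavidin-Alexa Fluor 647 or rabbit histone antibodies (1:10,000 to 1:2,000) plus anti-rabbit Alexa 647. An Axon GenePix 4000B read the 635 nm channel. Binding signal is the spot-triplicate mean intensity after min-max scaling within each library.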

[2] = molecular target: HaloTag-ING2 PHD (mouse Ing2 200-280)
Summary of the method: as §1

[3] = molecular target: anti-H3K4me3 antibody ab8580
Summary of the method: as §1

[4] = molecular target: anti-H3K9me3 antibody ab8898
Summary of the method: as §1

[5] = binder concentration: 1:2,000 dilution
[6] = binder concentration: 1:10,000 dilution

Binder	peptide microarray binding signal ([1]; binder concentration: 50 nM)	peptide microarray binding signal ([1]; binder concentration: 500 nM)	peptide microarray binding signal ([2]; binder concentration: 10 nM)	peptide microarray binding signal ([2]; binder concentration: 100 nM)	peptide microarray binding signal [3, 5]	peptide microarray binding signal [3, 6]	peptide microarray binding signal [4, 5]	peptide microarray binding signal [4, 6]
YNKRSTITSREIQ [Unmod H2B variant Y N K R S T I T S R E I Q]	0.00837 ± 0.00045	0.0253 ± 0.0034	0.0181 ± 0.00093	0.0337 ± 0.0033	0.00293 ± 0.00014	0.00382 ± 0.00016	0.000936 ± 1.5e-05	0.00213 ± 7.9e-05
AMSIMNSFVTDIF [Unmod H2B variant A M S I M N S F V T D I F]	0.0108 ± 0.0002	0.0253 ± 0.001	0.01188 ± 7.7e-05	0.0239 ± 0.0025	0.00882 ± 0.0011	0.0132 ± 0.00021	0.00523 ± 0.00065	0.00571 ± 0.00035
NSFVTDIFERIAS [Unmod H2B variant N S F V T D I F E R I A S]	0.00646 ± 0.0003	0.0141 ± 0.00044	0.00483 ± 0.00011	0.00815 ± 0.00095	0.00238 ± 0.00045	0.00308 ± 0.00038	0.000936 ± 2e-05	0.00208 ± 9.6e-05
IAGEASRLAHYNK [Unmod H2B variant I A G E A S R L A H Y N K]	0.0147 ± 0.00017	0.0384 ± 0.0025	0.0361 ± 0.0036	0.0742 ± 0.0014	0.00521 ± 0.00045	0.00633 ± 0.00022	0.00217 ± 5.9e-05	0.00259 ± 4.6e-05
YSKRSTISSREIQ [Unmod H2B variant Y S K R S T I S S R E I Q]	0.01006 ± 2.8e-05	0.0303 ± 0.0022	0.0109 ± 0.00062	0.0429 ± 0.0047	0.00225 ± 0.00019	0.00211 ± 6.7e-05	0.00103 ± 2.2e-05	0.0015 ± 2.5e-05
DIFERIASEASRL [Unmod H2B variant D I F E R I A S E A S R L]	0.00655 ± 0.00034	0.00648 ± 0.00023	0.00454 ± 0.00011	0.0142 ± 0.0098	0.000793 ± 2.2e-05	0.00177 ± 2.9e-05	0.000453 ± 1.5e-05	0.001211 ± 1.2e-05
NSFVNDIFERIAG [Unmod H2B variant N S F V N D I F E R I A G]	0.00721 ± 0.00059	0.00671 ± 0.00013	0.00364 ± 0.00012	0.003827 ± 3.3e-05	0.00198 ± 0.00015	0.002339 ± 2.1e-05	0.00074 ± 6.4e-06	0.001614 ± 1.6e-05
DIFERIAGEASRL [Unmod H2B variant D I F E R I A G E A S R L]	0.0112 ± 0.00018	0.0406 ± 0.0012	0.013 ± 0.00037	0.0336 ± 0.00077	0.00406 ± 0.00012	0.00548 ± 0.00027	0.00234 ± 0.00013	0.003113 ± 2.6e-05
AMGIMNSFVNDIF [Unmod H2B variant A M G I M N S F V N D I F]	0.0068 ± 0.00037	0.0162 ± 0.0016	0.0083 ± 0.00011	0.0126 ± 0.00023	0.00362 ± 0.00022	0.00548 ± 0.00033	0.00285 ± 0.0002	0.00311 ± 5.3e-05
GISSKAMSIMNSF [Unmod H2B variant G I S S K A M S I M N S F]	0.0103 ± 0.00033	0.0293 ± 0.0012	0.011 ± 0.0025	0.0429 ± 0.016	0.00194 ± 0.00057	0.00228 ± 0.00014	0.000936 ± 5e-05	0.00144 ± 2.8e-05
